Laboratory results taken from PubChem BioAssay (Tox21).
Results filed as inconclusive are left out. Unmarked numbers belong to inactive results. Calls follow the shape of the full dose curve.

assay: qHTS assay to identify small molecule agonists or antagonists of the thyroid stimulating hormone receptor (TSHR) signaling pathway - wild type cell line counter screen (AID 1259384); conditions: HEK293 wild type, cAMP HTRF counter-screen, active compounds read high; series mostly up to 92.4 µM; cAMP activity change: at the top concentration
Source text: U.S. Tox21 Program National Center for Advancing Translational Sciences [NCATS] NIH Chemical Genomics Center [NCGC] U.S. Environmental Protection Agency [EPA] National Institutes of Environmental Health Sciences [NIEHS] National Toxicology Program [NTP] U.S. Food and Drug Administration [FDA] Tox21 Assay Overview: TSHR is the receptor for thyrotropin (thyroid stimulating hormone or TSH), a member of the glycoprotein hormone family. TSH is released by the anterior pituitary gland and is the main regulator of thyroid gland growth and development. Upon binding circulating thyrotropin, a G-protein signal cascade activates adenylyl cyclase and […] cAMP concentration is increased. cAMP is a key second messenger involved extensively in cellular signal transduction pathways associated with the majority of G-protein coupled receptors (GPCRs). The activation of these GPCRs by neurotransmitters, lipids, nucleotides, peptides and hormones results in the activation or the inhibition of plasma membrane-bound adenylate cyclase through heterotrimeric G-proteins. A cell-based TSHR-Hek293 assay can be used to identify TSHR agonists. To eliminate the false positive compounds identified from screening a cell-based TSHR-Hek293 cell line, cAMP assay in a wild type Hek293 cells was used as a counter screening.
Tox21 Assay Protocol Summary: Hek293 cells (wild type) were dispensed at 800 cells/4 uL/well in 1536-well white plates using a Multidrop dispenser. After the assay plates were incubated at a 37 C/5% CO2 incubator for 18 hrs, 23 nL of compounds dissolved in DMSO, positive controls or DMSO only was transferred to the assay plate by a pin tool, followed by 1 ul medium containing Ro20-1724. After 30 min of incubation at room temperature, 2.5 ul/well of cAMP-d2 and 2.5 ul/well of anti-cAMP-cryptate were added respectively into the assay plates using a Flying Reagent Dispenser. The plates were incubated at room temperature for 1 hr. The fluorescence intensity in the plates was measured using an Envision plate reader. Each test compound was measured at 15 concentrations and in triplicates.
% is scaled to controls: 0 for no effect and ±100 for the full control effect.

| Compound | cAMP activity change |
| --- | --- |
| CC(C)(C)c1n[nH]c(=S)n(N)c1=O | -0.179% |
| CC1COc2ccccc2N1 (stereo not given) | 0.0744% |
| CN(CCOc1ccc(NS(C)(=O)=O)cc1)CCc1ccc(NS(C)(=O)=O)cc1 | -0.201% [at 42.5 µM] |
| COC(=O)c1ccccc1C(=O)c1ccc(OCCN2CCCCC2)cc1 | 7.71% [at 42.5 µM] |
| BrCCCCCBr | -0.023% |
| C=C(C)C(=O)OCCOP(=O)(O)OCCOC(=O)C(=C)C | 0.364% |
| COc1ccc(Br)c(C)c1 | 0.803% |
| CCCCCCCCCCl | -6.09% |
| CCCC/C=C\CCCCCCCCCC=O | 7.11% |
| CCCCC(CC)COCCO (stereo not given) | -0.55% |
| CCOc1cc([N+](=O)[O-])c(OCC)cc1N1CCOCC1 | -2.44% |
| CCOc1cc(NC(C)=O)ccc1C(=O)OC | -0.976% [at 42.5 µM] |
| CCOC(=O)CC(=O)c1ccccc1 | 0.597% |
| COc1cc2c(cc1OC)C(=O)CC2 | -4.42% [at 42.5 µM] |
| N[C@@H](CCC(=O)Nc1ccc([N+](=O)[O-])cc1)C(=O)O | 2.4% |
| Cc1cccc(OCC(O)CNC(C)(C)C)c1C (stereo not given) | -5.54% [at 42.5 µM] |
| O=C(O)c1ccc(Cl)cc1Cl | -1.7% |
| CC1(C)S[C@@H]2[C@H](N=CN3CCCCCC3)C(=O)N2[C@H]1C(=O)O | 0.661% [at 42.5 µM] |
| CCCCOC(=O)c1ccccc1 | -1.4% |
| COC(=O)CCc1ccc(OCC(O)CNC(C)C)cc1 (stereo not given) | 0.911% [at 42.5 µM] |

| Compound | cAMP activity change |
| --- | --- |
| Cc1cc(C(C)(C)C)c(O)c(C)c1CC1=NCCN1 | -5.31% [at 42.5 µM] |
| CN(C)c1ccc(C=O)cc1 | -0.333% |
| CC(C)c1ccc2cc(C(C)C)ccc2c1 | -1.95% |
| CC(C(=O)O)c1ccc2c(c1)CC(=O)c1ccccc1S2 (stereo not given) | 5.41% [at 42.5 µM] |
| C=C(C)C(=O)OCCNC(C)(C)C | -0.17% |
| O=C1c2ccccc2C(=O)C1c1ccccc1 | 16.7% [at 42.5 µM] |
| CCN1CCc2nc(N)oc2CC1 | -2.35% [at 42.5 µM] |
| CN(C)CCOCCO | 0.348% |
| C=CCCCCCCCCCCCC | -1.39% |
| CC(C)N(c1ccccc1)C(C)C | -1.75% |
| CC(N)C(=O)OC(C)(C)Cc1ccc(Cl)cc1 (stereo not given) | 7.01% [at 42.5 µM] |
| NC(CO)C(=O)NNCc1ccc(O)c(O)c1O (stereo not given) | -12.2% [at 42.5 µM] |
| CC(=O)NCc1c(I)c(NC(C)=O)c(I)c(C(=O)O)c1I | -1.4% [at 42.5 µM] |
| CCCCNc1ccc(C(=O)OCCN(C)C)cc1 | 2.53% [at 42.5 µM] |
| N[C@@H](COP(=O)(O)O)C(=O)O | 0.501% [at 18.9 µM] |
| O=C1CCCC(=O)O1 | -0.11% |
| CC(C)C(=O)OCc1cccc(OC(=O)[C@@H]2N3C(=O)[C@@H](NC(=O)Cc4ccccc4)[C@H]3SC2(C)C)c1 | 7.88% [at 42.5 µM] |
| CCCCCOC(=O)CCC | -0.118% |
| O=C(Nc1ccc(Cl)c(Cl)c1)C1CC1 | 2.59% [at 42.5 µM] |
| NS(=O)(=O)c1cc2c(cc1Cl)CN(C1CCCCC1)C2=O | 7.71% [at 42.5 µM] |
